GCN5L2 inh = qHTS Assay for Inhibitors of GCN5L2; Histone acetyltransferase KAT2A (Homo sapiens), Q92830; AID 504327, 2011; actives 0.21% (n = 390,000); Potency, µM (doses to about 58.9 µM), for the others: top-dose activity change, negative = inhibition, hits mostly inhibitors; GCN5L2 HAT assay, ThioGlo1 CoA-SH fluorescence
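Fluorescence readout, Ex340nm/Em540nm: ThioGlo1 (50uM final) reacts with free CoA thiol released as 20nM GCN5L2 acetylates H3(1-25) peptide (75uM) using acetyl-CoA (70uM). Compound and enzyme sat 15 min beforehand; 20 min room-temperature reaction.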
DT40 TDP1 no CPT = qHTS for Inhibitors of human tyrosyl-DNA phosphodiesterase 1 (TDP1): qHTS in cells in absence of CPT; DT40 Tdp1-/- hTDP1 cells, no CPT, ATP luminescence, 48 h; Potency, µM (highest dose often 46.2 µM), for inactives: at the highest dose activity change, negative = growth inhibition, most hits filed as inhibitors; actives 15% (n = 420,000); AID 686978, 2013; further: nearly all actives have a fitted effect of over 55% in size
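Chicken DT40 Tdp1-/- cells complemented with human TDP1, screened without camptothecin (DMSO vehicle only), 400 cells/well. Compounds pin-transferred, cells incubated at 37 °C for at least 48 hr. Growth read as ATP-dependent luminescence (CellTiter-Glo, 30 min at RT).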
DT40 TDP1 CPT = qHTS for Inhibitors of human tyrosyl-DNA phosphodiesterase 1 (TDP1): qHTS in cells in presence of CPT; Potency, µM (highest dose often 46.2 µM), without a hit: top-dose activity change, negative = growth inhibition, actives largely listed as inhibitors; AID 686979, 2013; actives 12% (n = 420,000); chicken DT40 Tdp1-/-;hTDP1 cells + 20 nM CPT, ATP luminescence, 48 h; further: nearly all actives have a fitted effect of over 55% in size
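Chicken DT40 Tdp1-/- cells stably complemented with human TDP1 were seeded at 400 cells/well in medium containing 20 nM camptothecin, exposed to pin-transferred compounds, and grown at 37 °C for at least 48 hr. Viability was read as ATP luminescence.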
PLK1 PBD block = qHTS for Inhibitors of PLK1-PDB (polo-like kinase 1 - polo-box domain): Primary Screen; Plk1 PBD binding of FITC phosphopeptide, fluorescence polarization; Potency, µM, inactives show max response, negative = inhibition, actives largely listed as inhibitors; Serine/threonine-protein kinase PLK1 (Homo sapiens), P53350; AID 720504, 2013; actives 2.8% (n = 360,000); further: series mostly up to about 57 µM; nearly all actives have a fitted effect of over 65% in size
TDP1 inh = qHTS Assay for Inhibitors of Tyrosyl-DNA Phosphodiesterase (TDP1). Tyrosyl-DNA phosphodiesterase 1 (Homo sapiens), Q9NUW8. recombinant TDP1, AlphaScreen DNA substrate cleavage. Potency, µM (titrated, usually from 130 µM), without a hit: top-dose activity change, negative = inhibition, usual class: inhibitors. actives 0.28% (n = 350,000). AID 485290, 2010; further: nearly all actives have a fitted effect of over 40% in size
Target sequence (Q9NUW8 whole entry, looked up): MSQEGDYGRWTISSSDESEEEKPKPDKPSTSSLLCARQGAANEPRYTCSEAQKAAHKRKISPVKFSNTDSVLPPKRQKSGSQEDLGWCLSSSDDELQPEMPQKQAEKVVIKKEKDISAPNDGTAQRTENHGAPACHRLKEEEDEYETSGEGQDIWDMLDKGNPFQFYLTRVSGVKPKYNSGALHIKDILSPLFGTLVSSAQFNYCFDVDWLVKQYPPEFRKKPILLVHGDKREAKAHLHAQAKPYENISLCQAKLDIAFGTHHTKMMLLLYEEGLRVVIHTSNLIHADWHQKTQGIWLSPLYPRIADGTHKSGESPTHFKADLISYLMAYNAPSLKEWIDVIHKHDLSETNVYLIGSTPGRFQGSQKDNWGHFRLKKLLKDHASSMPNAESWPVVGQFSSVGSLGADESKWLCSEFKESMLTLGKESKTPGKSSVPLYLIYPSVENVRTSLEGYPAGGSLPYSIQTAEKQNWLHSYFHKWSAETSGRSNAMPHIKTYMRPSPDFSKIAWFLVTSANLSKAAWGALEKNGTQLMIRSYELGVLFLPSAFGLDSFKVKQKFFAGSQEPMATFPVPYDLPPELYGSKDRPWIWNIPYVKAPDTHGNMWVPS
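AlphaScreen read-out: signal falls as enzyme removes the 3' tyrosine-FITC from a 5'-biotinylated DNA oligo (15 nM, 5 min, RT). Enzyme was E. coli-made recombinant Tdp1 at 1 nM, exposed to compound for 15 min beforehand; beads 10 ug/ml, 10 min.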
VDR inhibitor = Inhibitors of the vitamin D receptor (VDR): qHTS. actives 0.93% (n = 400,000). VDR-SRC2-3 peptide fluorescence polarization, 2 h. Potency, µM, for the others: max response, negative = inhibition, actives largely listed as inhibitors. Vitamin D3 receptor (Homo sapiens), P11473. AID 504847, 2011
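Inhibition of the VDR/SRC2-3 peptide interaction is quantified by fluorescence polarization. Compounds (23 nl, pintool) incubate with the reagents for 2 hours at ambient room temperature.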
Numbers without * were called inactive; ? = inconclusive; / = no result given; [ ] = another dose, or the depositor's remark. The list is not random: actives were taken first. Their share in the collection is about 18%. The call rests on the fitted dose curve; in most records, active means well fitted curve in the direction sought with a large enough effect; inconclusive means small, poorly fitted or top-dose-only effect, or another doubt; inactive means no such curve, though single readings can be large; an effect the other way counts as inactive or inconclusive. On the % scale 0 is the no-effect control and ±100 the full control effect; potency means the concentration at half of the fitted maximal effect.

SMILES	GCN5L2 inh	DT40 TDP1 no CPT	DT40 TDP1 CPT	PLK1 PBD block	TDP1 inh	VDR inhibitor
COc1ccc(N2CCN(C(=O)COC(=O)c3cccc(S(=O)(=O)Nc4cccc(C)c4)c3)CC2)cc1	-2%	?	16µM*	-9%	6%[0.505 µM]	-7%
Cc1ccc2[nH]c(CSc3nnc(NC(=O)c4ccc(Cl)cc4)s3)cc(=O)c2c1	2%	-15%	-2%	/	8%	-3%
O=[N+]([O-])c1ccc(Nc2nccc(Cl)n2)cc1	/	-29%	8%	-2%	/	6%
Cc1cc(C(F)(F)F)n(-c2ccc(N)cc2)n1	-6%	-4%	7%	0%	0%	8%
Cc1cccc(NC(=O)Nc2ccccc2[N+](=O)[O-])n1	-9%	18%	-6%	-10%	/	-15%
COc1ccc(NS(=O)(=O)c2cccc(NC(=O)c3ccc(S(=O)(=O)N4CCCCCC4)cc3)c2)cc1	-5%	2.6µM*	3.7µM*	-11%	4%	-6%
Cc1nc2nc(SCC(=O)N3CCOCC3)nn2c(C)c1Cc1ccccc1	1%	-20%	?	-7%	7%	-1%
COc1ccc(Cl)cc1Nc1cc(C)nc2nc(-c3ccccc3C)nn12	-6%	-5%	6%	/	2%	8%
CCCN(Cc1nnc(-c2ccccc2Cl)o1)C(=O)c1cc2ccccc2o1	-5%	?	?	-7%	-2%	14%
Cc1ccccc1NC(=O)Cc1nc(CCl)cs1	-4%	-30%	?	?	5%	-22%
Cc1ccccc1-c1nnc(CN2CCN(c3ccccn3)CC2)o1	-8%	-15%	-16%	/	2%	2%
CCOC(=O)c1sc(NC(=O)CN2C(=O)NC3(CCC(C)CC3)C2=O)c(C(=O)OCC)c1C (stereo not given)	-2%	-58%	-56%	1%	0%	8%
Cc1ccc(-c2c(C(=O)NCCc3ccccc3)oc(=O)c3ccccc23)cc1	-7%	?	15µM*	/	-2%	-10%
O=C1CC(c2c(Cl)cccc2Cl)c2c(ccc3ccccc23)N1 (stereo not given)	-14%	26µM*	?	/	0%[12.3 µM]	-27%
COC(=O)C1CN(C(=O)C(C)Oc2ccccc2Cl)c2ccccc2O1 (stereo not given)	-18%	-4%	6%	-7%	/	-9%
COc1cnc(SCCC(F)=C(F)F)[nH]c1=O	-8%	-9%	-1%	-8%	-5%	6%
Cc1ccc2[nH]c3c(N4CCCCCC4)ncnc3c2c1	-4%	/	/	/	3%	/
Cc1ccsc1C(=O)N1CCC1(C)C(=O)Nc1cccc(C#N)c1 (stereo not given)	/	?	?	0%	/	/
Cc1cccc(NC(=O)CSCC(=O)Nc2sccc2C#N)c1	-2%	-27%	18%	-24%	-3%	5%
CC(C)CC(NC(=O)C(COCc1ccccc1)NC(=O)OC(C)(C)C)C(=O)NN (stereo not given)	-7%	0%	-15%	27µM*	-2%	-22%
COc1ccc(S(=O)(=O)Nc2ccc(O)c3ccccc23)cc1	-13%	4.6µM*	3.3µM*	27µM*	4%	?
Cc1ccc(/C=C2/SC(=S)N(CC(=O)Nc3ncc(Cc4ccc(C)cc4)s3)C2=O)cc1	-6%	12µM*	23µM*	-3%	6%	35%
Cc1ccc(S(=O)(=O)N2CCN(c3nc(-n4c(=O)[nH]c5ccccc54)nc4ccccc34)CC2)cc1	/	13µM*	11µM*	/	/	/
Cc1ccc(S(=O)(=O)Nc2ccccc2C(=O)N2CCCCCC2)cc1	-3%	-18%	-4%	-9%	/	5%
CCOC(=O)c1c(-c2ccc(F)cc2)csc1NC(=O)CN1C(=O)NC2(CCCCC2C)C1=O (stereo not given)	0%	?	21µM*	-2%	4%	-14%
SMILES	GCN5L2 inh	DT40 TDP1 no CPT	DT40 TDP1 CPT	PLK1 PBD block	TDP1 inh	VDR inhibitor
CCNC(=O)c1c(NC(=O)c2cc(-c3cc(C)ccc3O)n[nH]2)sc2c1CCCC2	1%	16µM*	?	-6%	0%	5%
COc1ccnc(Oc2ccccc2)c1C(N)=O	-4%	-17%	-1%	-21%	/	27%
Cc1ccc(/C=C/C(=O)N2CCN(S(=O)(=O)c3c(C)c(C)cc(C)c3C)CC2)o1	19%	15µM*	23µM*	-27%	6%	-49%
O=C1COc2ccc(-c3csc(=Nc4ccc(OC(F)F)cc4)n3CC3CCCO3)cc2N1 (stereo not given)	-1%	16µM*	?	2%	12%	9%
CCOC(=O)N1CCc2c(sc(NCc3ccc(OCC)cc3)c2C(=O)Nc2ccc(OC)cc2OC)C1	-10%	?	?	/	10%	-3%
O=C(CN1C(=O)COc2ccccc21)N1CCN(C2CCCCC2)CC1	-1%	-30%	7%	-8%	2%	0%
Cc1ccc(-n2[nH]c(C)c(C=Nc3ccc4[nH]c(=O)[nH]c4c3)c2=O)cc1C	-5%	21µM*	?	-3%	5%	-3%
Cc1ccc(-c2noc(C3CCCN(C(=O)c4ccc(Cl)cc4)C3)n2)o1 (stereo not given)	-5%	13µM*	?	-3%	11%	9%
CC1(C)Oc2ccc(C(=O)Nc3ccccc3)cc2N(CC#N)C1=O	-22%	-26%	4%	0%	/	11%
CC(=O)CC1OC(=O)C(Br)=C1NCc1ccccc1 (stereo not given)	16%	1.5µM*	0.92µM*	27µM*	0%	?
C=CCOC(=O)C1=C(C)NC(SCC(=O)Nc2nccs2)=C(C#N)C1c1ccc(Cl)cc1 (stereo not given)	-16%	32µM*	22µM*	-15%	5%	-12%
CCOc1ccc(N2C(=O)C(c3ccccc3)=C(c3nc4ccccc4s3)C2NC(C)=O)cc1 (stereo not given)	-13%	16µM*	?	-8%	10%	-13%
COCCNCC(=O)Nc1ccc(C)c(S(=O)(=O)N2CCCCC2)c1	-19%	-3%	7%	-16%	-3%	-4%
CCCc1nc2nc(C)c(NS(=O)(=O)c3ccc(Cl)cc3)c(=O)n2[nH]1	-3%	-21%	-25%	-9%	4%	-1%
